# Measured values reported in the supplement of paper PMC8728848.
# Only a selection was taken, and the strongest signals are over-represented in it overall.
# B1: SabA (Helicobacter pylori) (protein)
# chain: MGSSHHHHHHSSGLVPRGSHMENLYFQGEDNGFFVSAGYQIGEAVQMVKNTGELKNLNEKYEQLSQYLNQVASLKQSIQNANNIELVNSSLNYLKSFTNNNYNSTTQSPIFNAVQAVITSVLGFWSLYAGNYFTFFVGKKVGDSGQPASVQGNPPFKTIIENCSGIENCAMDQTTYDKMKKLAEDLQAAQTNSATKGNNLCALSGCAATDSTSNPPNSTVSNALNLAQQLMDLIANTKTAMMWKNIVISGVSNTSGAITSTNYPTQYAVFNNIKAMIPILQQAVTLSQSNHTLSASLQAQATGSQTNPKFAKDIYTFAQNQKQVISYAQDIFNLFNSIPAEQYKYLEKAYLKIPNAGSTPTNPYRQVVNLNQEVQTIKNNVSYYGNRVDAALSVARDVYNLKSNQAEIVTAYNDAKTLSEEISKLPHNQVNTKDIVTLPYDKNAPAAGQSNYQINPEQQSNLNQALAAMSNNPFKKVGMISSQNNNGA
# How the values were obtained:
# Test in all cases: glycan array binding signal (z-score within array); higher = stronger binding
# Conditions in all cases: glycan notation: IUPAC condensed, linker removed
# [1] = molecular target: Gal(b1-4)GlcNAc(b1-3)Gal(b1-4)GlcNAc(b1-2)[Gal(b1-4)GlcNAc(b1-3)Gal(b1-4)GlcNAc(b1-6)]Man(a1-6)[Gal(b1-4)GlcNAc(b1-3)Gal(b1-4)GlcNAc(b1-2)Man(a1-3)]Man(b1-4)GlcNAc(b1-4)GlcNAc
# Outline: (§1)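 From the Consortium for Functional Glycomics database, 3228 arrays were curated, keeping only those whose protein sequence was available. Binding is given as a within-array Z-score averaged across arrays sharing a protein sequence and across linkers. Negative Z-scores can be read as non-binding.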
# [2] = molecular target: Gal(b1-4)GlcNAc(b1-3)Gal(b1-4)GlcNAc(b1-3)Gal(b1-4)GlcNAc(b1-2)Man(a1-3)[Gal(b1-4)GlcNAc(b1-3)Gal(b1-4)GlcNAc(b1-3)Gal(b1-4)GlcNAc(b1-2)Man(a1-6)]Man(b1-4)GlcNAc(b1-4)[Fuc(a1-6)]GlcNAc
# Outline: as §1
# [3] = molecular target: Gal(b1-4)GlcNAc(b1-3)Gal(b1-4)GlcNAc(b1-3)Gal(b1-4)GlcNAc(b1-3)Gal(b1-4)GlcNAc(b1-2)Man(a1-3)[Gal(b1-4)GlcNAc(b1-3)Gal(b1-4)GlcNAc(b1-3)Gal(b1-4)GlcNAc(b1-3)Gal(b1-4)GlcNAc(b1-2)Man(a1-6)]Man(b1-4)GlcNAc(b1-4)[Fuc(a1-6)]GlcNAc
# Outline: as §1
# [4] = molecular target: Gal(b1-4)GlcNAc(b1-3)Gal(b1-4)GlcNAc(b1-3)Gal(b1-4)GlcNAc(b1-3)Gal(b1-4)GlcNAc(b1-3)Gal(b1-4)GlcNAc(b1-2)[Gal(b1-4)GlcNAc(b1-3)Gal(b1-4)GlcNAc(b1-3)Gal(b1-4)GlcNAc(b1-3)Gal(b1-4)GlcNAc(b1-3)Gal(b1-4)GlcNAc(b1-6)]Man(a1-6)[Gal(b1-4)GlcNAc(b1-3)Gal(b1-4)GlcNAc(b1-3)Gal(b1-4)GlcNAc(b1-3)Gal(b1-4)GlcNAc(b1-3)Gal(b1-4)GlcNAc(b1-2)Man(a1-3)]Man(b1-4)GlcNAc(b1-4)[Fuc(a1-6)]GlcNAc
# Outline: as §1
# [5] = molecular target: Gal(b1-4)GlcNAc(b1-3)Gal(b1-4)GlcNAc(b1-6)[Gal(b1-3)]GalNAc
# Outline: as §1
# GalNAc(b1-4)Gal(b1-4)Glc = molecular target: GalNAc(b1-4)Gal(b1-4)Glc
# Outline: as §1
# GalNAc(b1-4)GlcNAc = molecular target: GalNAc(b1-4)GlcNAc
# Outline: as §1
# [6] = molecular target: GalNAc(b1-4)GlcNAc(b1-2)Man(a1-3)[GalNAc(b1-4)GlcNAc(b1-2)Man(a1-6)]Man(b1-4)GlcNAc(b1-4)GlcNAc
# Outline: as §1
# [7] = molecular target: GalNAc3S(b1-4)[Fuc(a1-3)]GlcNAc
# Outline: as §1
# GalNAc6S(b1-4)GlcNAc = molecular target: GalNAc6S(b1-4)GlcNAc
# Outline: as §1
# [8] = molecular target: GlcA3S(b1-3)Gal(b1-4)GlcNAc(b1-2)Man
# Outline: as §1
# [9] = molecular target: GlcNAc(a1-4)Gal(b1-4)GlcNAc(b1-3)Gal(b1-4)Glc
# Outline: as §1
# [10] = molecular target: GlcNAc(b1-2)[GlcNAc(b1-4)]Man(a1-3)[GlcNAc(b1-2)Man(a1-6)]Man(b1-4)GlcNAc(b1-4)GlcNAc
# Outline: as §1
# [11] = molecular target: GlcNAc(b1-3)Gal(b1-4)GlcNAc(b1-2)Man(a1-3)[GlcNAc(b1-3)Gal(b1-4)GlcNAc(b1-2)Man(a1-6)]Man(b1-4)GlcNAc(b1-4)[Fuc(a1-6)]GlcNAc
# Outline: as §1
# GlcNAc(b1-3)GalNAc = molecular target: GlcNAc(b1-3)GalNAc
# Outline: as §1
# GlcNAc(b1-3)Man = molecular target: GlcNAc(b1-3)Man
# Outline: as §1
# [12] = molecular target: GlcNAc(b1-4)Gal(b1-4)GlcNAc
# Outline: as §1
# Man(a1-6)Man = molecular target: Man(a1-6)Man
# Outline: as §1
# [13] = molecular target: Neu5Ac(a2-3)Gal(b1-3)GalNAc
# Outline: as §1
# [14] = molecular target: Neu5Ac(a2-3)Gal(b1-3)GlcNAc(b1-2)Man(a1-3)[Neu5Ac(a2-3)Gal(b1-3)GlcNAc(b1-2)Man(a1-6)]Man(b1-4)GlcNAc(b1-4)GlcNAc
# Outline: as §1
# [15] = molecular target: Neu5Ac(a2-3)Gal(b1-3)GlcNAc(b1-3)GalNAc
# Outline: as §1
# [16] = molecular target: Neu5Ac(a2-3)Gal(b1-3)[Fuc(a1-4)]GlcNAc(b1-3)Gal(b1-3)[Fuc(a1-4)]GlcNAc
# Outline: as §1
# [17] = molecular target: Neu5Ac(a2-3)Gal(b1-3)[Neu5Ac(a2-6)]GlcNAc(b1-3)[Fuc(a1-3)[Gal(b1-4)]GlcNAc(b1-6)]Gal(b1-4)Glc
# Outline: as §1
# Neu5Ac(a2-3)Gal(b1-4)Glc = molecular target: Neu5Ac(a2-3)Gal(b1-4)Glc
# Outline: as §1
# [18] = molecular target: Neu5Ac(a2-3)Gal(b1-4)GlcNAc(b1-3)Gal(b1-4)GlcNAc(b1-3)Gal(b1-4)GlcNAc
# Outline: as §1
# [19] = molecular target: Neu5Ac(a2-6)Gal(b1-3)GlcNAc(b1-3)[Gal(b1-4)GlcNAc(b1-6)]Gal(b1-4)Glc
# Outline: as §1
# [20] = molecular target: Neu5Ac(a2-8)Neu5Ac(a2-3)Gal(b1-4)GlcNAc
# Outline: as §1
# [21] = molecular target: Neu5Ac(a2-8)Neu5Ac(a2-8)Neu5Ac
# Outline: as §1
# [22] = molecular target: Neu5Gc(a2-3)Gal(b1-4)GlcNAc
# Outline: as §1
# [23] = molecular target: Neu5Gc(a2-6)Gal(b1-4)GlcNAc
# Outline: as §1
binder,measurement,setting,value
B1,glycan array binding signal (z-score),[1],2.39
same,glycan array binding signal (z-score),[2],-0.537
same,glycan array binding signal (z-score),[3],0.132
same,glycan array binding signal (z-score),[4],-0.103
same,glycan array binding signal (z-score),[5],-0.494
same,glycan array binding signal (z-score),GalNAc(b1-4)Gal(b1-4)Glc,1.6
same,glycan array binding signal (z-score),GalNAc(b1-4)GlcNAc,0.676
same,glycan array binding signal (z-score),[6],2.98
same,glycan array binding signal (z-score),[7],-0.298
same,glycan array binding signal (z-score),GalNAc6S(b1-4)GlcNAc,0.834
same,glycan array binding signal (z-score),[8],-0.867
same,glycan array binding signal (z-score),[9],-0.716
same,glycan array binding signal (z-score),[10],-0.287
same,glycan array binding signal (z-score),[11],0.826
same,glycan array binding signal (z-score),GlcNAc(b1-3)GalNAc,0.191
same,glycan array binding signal (z-score),GlcNAc(b1-3)Man,1.69
same,glycan array binding signal (z-score),[12],-0.173
same,glycan array binding signal (z-score),Man(a1-6)Man,-0.738
same,glycan array binding signal (z-score),[13],0.965
same,glycan array binding signal (z-score),[14],1.79
same,glycan array binding signal (z-score),[15],-0.131
same,glycan array binding signal (z-score),[16],0.27
same,glycan array binding signal (z-score),[17],-0.626
same,glycan array binding signal (z-score),Neu5Ac(a2-3)Gal(b1-4)Glc,2.88
same,glycan array binding signal (z-score),[18],0.051
same,glycan array binding signal (z-score),[19],-0.762
same,glycan array binding signal (z-score),[20],-0.714
same,glycan array binding signal (z-score),[21],-0.39
same,glycan array binding signal (z-score),[22],-0.614
same,glycan array binding signal (z-score),[23],0.779
